Measured values from the supplement of paper PMC10849652.
The full data set covers some 8,800 targets. This sample favours those with a hit. About 0.5% of all pairs of compound and target were hits. Values without a mark were called inactive.

Assays:
Test in all cases: log2 fold change, soluble protein after heating vs DMSO (PISA); higher = thermal stabilisation; K562 lysate, 10 uM; active = over 0.2 and 3.5 SD of the protein, either way, in both replicates (recomputed)
[1] = compound: CCCS(=O)(=O)Nc1ccc(F)c(C(=O)c2c[nH]c3ncc(-c4ccc(Cl)cc4)cc23)c1F [vemurafenib]
In short: (§1)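 Quantification was by TMTpro 16plex LC-MS/MS with equalised channel sums, applied to the supernatant after 21,000xg for 90 min. Samples were crude K562 extract at 1 mg/mL protein in PBS pH 7.4 with 1 mM MgCl2, treated with 10 μM compound for 30 min, heated for 3 min across 48°C-58°C, pooled and brought to 0.5% NP-40 at 4°C. Values are log-two fold changes in thermal stability relative to solvent controls, from duplicates.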

[2] = compound: CCCS(=O)(=O)Nc1ccc(F)c(C(=O)c2c[nH]c3ncc(Cl)cc23)c1F
In short: as §1

[3] = compound: CCN(CCCOc1ccc2c(Nc3cc(CC(=O)Nc4cccc(F)c4)[nH]n3)ncnc2c1)CCOP(=O)(O)O [barasertib]
In short: as §1

[4] = compound: CC[C@@H]1C(=O)N(C)c2cnc(Nc3ccc(C(=O)NC4CCN(C)CC4)cc3OC)nc2N1C1CCCC1
In short: as §1

[5] = compound: CC[C@@H]1C(=O)N(C)c2cnc(Nc3ccc(C(=O)N[C@H]4CC[C@H](N5CCN(CC6CC6)CC5)CC4)cc3OC)nc2N1C(C)C [volasertib]
In short: as §1

[6] = compound: CCn1c(C(=O)N(C2CC2)C2CC2)cc2c3c(ncn3C)c(Nc3cc(C)n(C)n3)nc21
In short: as §1

[7] = compound: CCn1cc(-c2ccnc3[nH]c(-c4cccc(CN(C)C)c4)cc23)c(-c2ccc(NC(=O)N(C)C)cc2)n1
In short: as §1

[8] = compound: CN1CCC(CNc2ccc3ncc(-c4cccc(OC(F)(F)F)c4)n3n2)CC1
In short: as §1

[9] = compound: CN1CCN(CCOc2cc(OC3CCOCC3)c3c(Nc4c(Cl)ccc5c4OCO5)ncnc3c2)CC1 [saracatinib]
In short: as §1

[10] = compound: CN1CCN(c2nc(C3=C(c4c[nH]c5ccccc45)C(=O)NC3=O)c3ccccc3n2)CC1 [sotrastaurin]
In short: as §1

[11] = compound: CN1CC[C@H](c2c(O)cc(O)c3c(=O)cc(-c4ccccc4Cl)oc23)[C@H](O)C1 [alvocidib]
In short: as §1

[12] = compound: CN1CCc2c(c3ccccc3n2Cc2ccc(C(=O)NO)cc2)C1 [Tubastatin A]
In short: as §1

[13] = compound: CNC(=O)C1=CC=CC=C1NC2=NC(=NC=C2Cl)NC3=C(C=C(C=C3)N4CCOCC4)OC
In short: as §1

[14] = compound: CNC(=O)c1ccc(Nc2ncc(C(F)(F)F)c(NCc3nccnc3N(C)S(C)(=O)=O)n2)cc1 [defactinib]
In short: as §1

[15] = compound: CNc1nc(-c2ccc3c(N)n[nH]c3c2)cc(N2C[C@@H](C(=O)NC3CCCCC3)CC[C@H]2C)n1
In short: as §1

[16] = compound: COC(=O)N[C@@H](C)CNc1nccc(-c2cn(C(C)C)nc2-c2cc(Cl)cc(NS(C)(=O)=O)c2F)n1 [encorafenib]
In short: as §1

[17] = compound: COC(=O)[C@H](CCSC)NC(=O)C1=C(C=C(C=C1)NC[C@H](CS)N)C2=CC=CC=C2
In short: as §1

[18] = compound: COc1cc(Nc2ncc3c(n2)-c2ccc(Cl)cc2C(c2c(F)cccc2OC)=NC3)ccc1C(=O)O [alisertib]
In short: as §1

[19] = compound: COc1cc2nc(-c3cc(F)ccc3O)nc(N[C@@H]3CNC[C@H]3C(C)(C)O)c2cc1OC
In short: as §1

[20] = compound: COc1cc2ncnc(Nc3ccc(F)c(Cl)c3)c2cc1OCCCN1CCOCC1 [gefitinib]
In short: as §1

Sequence of UniProt O43819 (O43819 whole entry, looked up): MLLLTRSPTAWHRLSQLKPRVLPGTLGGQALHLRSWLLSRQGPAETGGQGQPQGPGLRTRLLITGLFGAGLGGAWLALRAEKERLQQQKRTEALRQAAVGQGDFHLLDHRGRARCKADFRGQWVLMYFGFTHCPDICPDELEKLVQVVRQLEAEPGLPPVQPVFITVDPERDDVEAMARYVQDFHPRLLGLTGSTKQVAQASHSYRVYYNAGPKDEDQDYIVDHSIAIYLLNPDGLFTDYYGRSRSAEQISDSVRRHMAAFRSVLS
Sequence of UniProt Q13464 (Q13464 whole entry, looked up): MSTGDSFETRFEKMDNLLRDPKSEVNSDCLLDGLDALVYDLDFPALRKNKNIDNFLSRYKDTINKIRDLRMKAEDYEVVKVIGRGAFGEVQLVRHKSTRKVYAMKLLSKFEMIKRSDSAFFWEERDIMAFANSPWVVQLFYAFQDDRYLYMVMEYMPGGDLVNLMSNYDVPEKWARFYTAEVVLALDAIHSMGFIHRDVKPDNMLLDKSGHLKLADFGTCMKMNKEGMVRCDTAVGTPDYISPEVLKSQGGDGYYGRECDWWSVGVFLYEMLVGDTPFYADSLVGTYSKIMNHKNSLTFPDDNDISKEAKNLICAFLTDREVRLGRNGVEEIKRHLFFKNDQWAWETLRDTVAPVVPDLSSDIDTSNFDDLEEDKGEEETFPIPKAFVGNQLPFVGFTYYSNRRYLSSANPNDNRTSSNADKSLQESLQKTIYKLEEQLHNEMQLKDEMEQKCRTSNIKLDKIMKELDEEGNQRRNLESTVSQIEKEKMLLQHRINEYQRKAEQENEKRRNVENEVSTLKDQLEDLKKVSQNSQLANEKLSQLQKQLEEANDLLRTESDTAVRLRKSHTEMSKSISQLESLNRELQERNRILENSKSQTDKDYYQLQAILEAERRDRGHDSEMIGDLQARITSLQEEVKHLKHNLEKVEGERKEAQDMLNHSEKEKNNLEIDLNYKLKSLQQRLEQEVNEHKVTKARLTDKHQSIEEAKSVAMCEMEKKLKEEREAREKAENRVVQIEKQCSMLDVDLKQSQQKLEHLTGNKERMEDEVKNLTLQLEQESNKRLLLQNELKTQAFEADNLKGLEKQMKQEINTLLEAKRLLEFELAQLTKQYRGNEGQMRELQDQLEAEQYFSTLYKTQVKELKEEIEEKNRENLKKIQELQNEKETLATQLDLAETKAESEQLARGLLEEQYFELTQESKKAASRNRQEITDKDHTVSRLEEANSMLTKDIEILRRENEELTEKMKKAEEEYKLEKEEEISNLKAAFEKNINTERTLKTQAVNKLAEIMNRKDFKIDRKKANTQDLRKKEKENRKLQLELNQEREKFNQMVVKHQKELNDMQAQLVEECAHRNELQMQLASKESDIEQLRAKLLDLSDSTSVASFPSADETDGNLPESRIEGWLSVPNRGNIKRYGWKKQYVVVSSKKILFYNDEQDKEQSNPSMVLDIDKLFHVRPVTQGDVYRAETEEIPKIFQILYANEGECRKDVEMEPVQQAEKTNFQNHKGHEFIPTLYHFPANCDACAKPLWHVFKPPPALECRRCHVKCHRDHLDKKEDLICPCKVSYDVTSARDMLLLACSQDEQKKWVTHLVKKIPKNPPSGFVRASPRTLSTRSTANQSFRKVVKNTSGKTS
Sequence of UniProt O60518 (O60518 whole entry, looked up): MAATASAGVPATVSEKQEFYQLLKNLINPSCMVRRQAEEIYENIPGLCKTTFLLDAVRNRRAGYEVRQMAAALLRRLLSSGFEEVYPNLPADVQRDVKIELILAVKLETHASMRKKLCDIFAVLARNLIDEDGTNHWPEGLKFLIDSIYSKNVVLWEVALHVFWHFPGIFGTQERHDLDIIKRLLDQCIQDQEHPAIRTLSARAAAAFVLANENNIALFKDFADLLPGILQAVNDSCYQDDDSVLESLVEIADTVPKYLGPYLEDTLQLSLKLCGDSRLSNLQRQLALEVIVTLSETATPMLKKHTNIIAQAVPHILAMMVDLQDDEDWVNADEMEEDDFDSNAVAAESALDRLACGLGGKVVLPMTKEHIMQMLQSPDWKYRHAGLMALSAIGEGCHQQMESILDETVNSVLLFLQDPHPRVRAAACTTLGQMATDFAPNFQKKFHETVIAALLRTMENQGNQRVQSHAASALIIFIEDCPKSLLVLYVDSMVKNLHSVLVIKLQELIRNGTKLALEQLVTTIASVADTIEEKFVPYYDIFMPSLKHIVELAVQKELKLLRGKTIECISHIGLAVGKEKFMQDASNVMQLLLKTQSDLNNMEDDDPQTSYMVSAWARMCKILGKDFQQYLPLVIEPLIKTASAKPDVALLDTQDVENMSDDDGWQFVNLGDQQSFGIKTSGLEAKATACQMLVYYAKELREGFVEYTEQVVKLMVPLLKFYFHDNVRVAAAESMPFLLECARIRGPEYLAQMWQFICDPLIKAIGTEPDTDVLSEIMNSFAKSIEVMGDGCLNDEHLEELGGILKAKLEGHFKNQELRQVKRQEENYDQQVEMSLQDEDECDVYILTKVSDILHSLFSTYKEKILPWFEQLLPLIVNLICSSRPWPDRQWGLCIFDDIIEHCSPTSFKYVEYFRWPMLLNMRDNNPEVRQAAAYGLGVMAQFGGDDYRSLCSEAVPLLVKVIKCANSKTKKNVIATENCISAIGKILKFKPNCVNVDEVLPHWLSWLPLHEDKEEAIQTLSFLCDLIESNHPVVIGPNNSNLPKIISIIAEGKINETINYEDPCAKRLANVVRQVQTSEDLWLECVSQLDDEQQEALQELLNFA
Sequence of UniProt Q05823 (Q05823 whole entry, looked up): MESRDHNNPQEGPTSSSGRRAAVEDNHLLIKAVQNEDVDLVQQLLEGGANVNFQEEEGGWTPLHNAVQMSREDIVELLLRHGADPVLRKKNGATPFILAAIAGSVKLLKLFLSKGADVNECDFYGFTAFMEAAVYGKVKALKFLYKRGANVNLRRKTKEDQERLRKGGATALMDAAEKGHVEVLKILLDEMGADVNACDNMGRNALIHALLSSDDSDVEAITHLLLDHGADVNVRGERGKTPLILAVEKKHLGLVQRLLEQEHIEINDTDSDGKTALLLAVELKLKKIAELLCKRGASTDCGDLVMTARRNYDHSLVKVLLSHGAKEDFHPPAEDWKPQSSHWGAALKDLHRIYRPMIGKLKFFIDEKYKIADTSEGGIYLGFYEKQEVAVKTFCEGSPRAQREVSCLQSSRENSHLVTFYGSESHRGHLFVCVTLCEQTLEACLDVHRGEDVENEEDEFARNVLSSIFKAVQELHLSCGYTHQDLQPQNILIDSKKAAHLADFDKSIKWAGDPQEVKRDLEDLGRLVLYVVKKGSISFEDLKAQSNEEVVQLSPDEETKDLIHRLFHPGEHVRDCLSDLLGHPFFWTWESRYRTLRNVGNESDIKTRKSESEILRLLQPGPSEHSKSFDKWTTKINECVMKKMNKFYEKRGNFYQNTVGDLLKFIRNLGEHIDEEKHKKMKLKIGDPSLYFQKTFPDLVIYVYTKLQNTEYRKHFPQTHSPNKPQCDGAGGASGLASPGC
Sequence of UniProt P78406 (P78406 whole entry, looked up): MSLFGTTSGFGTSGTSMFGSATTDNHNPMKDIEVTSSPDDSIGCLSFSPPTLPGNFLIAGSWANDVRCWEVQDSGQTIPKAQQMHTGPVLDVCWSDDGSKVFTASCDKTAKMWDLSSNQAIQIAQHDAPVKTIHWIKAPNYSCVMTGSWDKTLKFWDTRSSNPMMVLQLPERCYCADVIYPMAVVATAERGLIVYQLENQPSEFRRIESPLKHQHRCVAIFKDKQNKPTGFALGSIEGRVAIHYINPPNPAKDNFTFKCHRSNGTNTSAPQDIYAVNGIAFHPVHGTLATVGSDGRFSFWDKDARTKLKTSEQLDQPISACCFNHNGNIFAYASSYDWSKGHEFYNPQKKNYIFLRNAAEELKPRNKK
Sequence of UniProt Q00765 (Q00765 whole entry, looked up): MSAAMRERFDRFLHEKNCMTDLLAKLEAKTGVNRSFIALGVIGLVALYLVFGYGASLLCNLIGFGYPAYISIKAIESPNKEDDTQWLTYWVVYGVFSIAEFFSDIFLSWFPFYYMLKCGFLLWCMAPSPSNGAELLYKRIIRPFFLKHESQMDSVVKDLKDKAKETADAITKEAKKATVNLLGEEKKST
Sequence of UniProt P23921 (P23921 whole entry, looked up): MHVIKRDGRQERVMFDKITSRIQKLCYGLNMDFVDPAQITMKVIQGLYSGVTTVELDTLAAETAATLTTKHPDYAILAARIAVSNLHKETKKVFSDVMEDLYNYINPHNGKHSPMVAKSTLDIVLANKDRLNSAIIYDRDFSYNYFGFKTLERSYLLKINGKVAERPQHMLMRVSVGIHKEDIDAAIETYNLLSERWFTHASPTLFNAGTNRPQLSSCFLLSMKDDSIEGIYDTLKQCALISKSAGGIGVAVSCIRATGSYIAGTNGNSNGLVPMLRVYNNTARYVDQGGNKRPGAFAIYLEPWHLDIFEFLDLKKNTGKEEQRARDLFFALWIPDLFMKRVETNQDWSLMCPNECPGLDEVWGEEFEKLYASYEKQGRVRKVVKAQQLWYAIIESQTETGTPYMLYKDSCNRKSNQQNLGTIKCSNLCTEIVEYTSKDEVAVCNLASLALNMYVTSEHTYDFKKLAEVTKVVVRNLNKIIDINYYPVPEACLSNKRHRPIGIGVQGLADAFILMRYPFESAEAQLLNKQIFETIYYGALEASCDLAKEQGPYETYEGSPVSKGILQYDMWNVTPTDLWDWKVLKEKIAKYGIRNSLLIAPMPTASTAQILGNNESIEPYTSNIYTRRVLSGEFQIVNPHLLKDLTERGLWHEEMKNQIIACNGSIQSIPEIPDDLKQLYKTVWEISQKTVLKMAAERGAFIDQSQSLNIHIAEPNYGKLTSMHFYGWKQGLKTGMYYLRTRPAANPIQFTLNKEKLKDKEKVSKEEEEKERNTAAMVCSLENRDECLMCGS
Sequence of UniProt P61224 (P61224 whole entry, looked up): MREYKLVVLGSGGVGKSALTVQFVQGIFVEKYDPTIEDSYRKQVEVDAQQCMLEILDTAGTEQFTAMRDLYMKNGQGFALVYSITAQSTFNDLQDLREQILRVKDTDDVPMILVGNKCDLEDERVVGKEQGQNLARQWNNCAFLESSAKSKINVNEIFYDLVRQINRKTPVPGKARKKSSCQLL

| Target | log2 fold change [1] | log2 fold change [2] | log2 fold change [3] | log2 fold change [4] | log2 fold change [5] | log2 fold change [6] | log2 fold change [7] | log2 fold change [8] | log2 fold change [9] | log2 fold change [10] | log2 fold change [11] | log2 fold change [12] | log2 fold change [13] | log2 fold change [14] | log2 fold change [15] | log2 fold change [16] | log2 fold change [17] | log2 fold change [18] | log2 fold change [19] | log2 fold change [20] |
| --- | --- | --- | --- | --- | --- | --- | --- | --- | --- | --- | --- | --- | --- | --- | --- | --- | --- | --- | --- | --- |
| SCO2 (UniProt O43819) | -0.064 | 0.054 | 0.019 | -0.075 | -0.028 | -0.087 | -0.235 | 0.076 | -0.046 | 0.003 | -0.009 | 0.039 | 0.073 | 0.008 | -0.007 | 0.027 | -0.607 (active) | -0.115 | 0.046 | 0.114 |
| SCML2 (UniProt Q9UQR0) | 0.033 | -0.006 | -0.028 | -0.007 | -0.018 | 0.02 | 0.033 | 0.032 | 0.064 | -0.067 | 0.006 | -0.204 | 0.031 | -0.03 | -0.035 | 0.01 | 0.18 | 0.025 | -0.016 | -0.053 |
| REL isoform 2 (UniProt Q04864) | -0.035 | 0.017 | 0.033 | 0.049 | -0.032 | 0.025 | 0.02 | -0.174 | -0.002 | -0.022 | 0.061 | -0.126 | 0.003 | 0.023 | -0.056 | 0.012 | 0.029 | -0.003 | -0.019 | 0.029 |
| RRM1 (UniProt P23921) | 0.023 | 0.018 | 0.011 | -0.065 | -0.063 | 0.003 | -0.045 | -0.031 | -0.02 | -0.016 | -0.004 | -0.098 | -0.007 | 0.022 | -0.03 | 0.005 | 0.098 | 0.007 | 0.007 | -0.006 |
| RBM4 (UniProt Q9BWF3) | -0.013 | -0.042 | 0.023 | -0.053 | -0.032 | 0.045 | 0.344 (active) | -0.044 | -0.013 | -0.015 | 0.16 | -0.168 | 0.013 | -0.011 | -0.088 | 0.089 | -0.066 | 0.037 | 0.006 | -0.004 |
| RIOK1 (UniProt Q9BRS2) | 0.021 | 0.023 | 0.001 | 0.02 | -0.093 | 0.004 | 0.017 | 0.057 | 0.032 | 0.001 | 0 | 0.005 | 0.008 | -0.009 | 0.413 (active) | 0.006 | -0.006 | 0.01 | 0.168 | -0.019 |
| REEP5 (UniProt Q00765) | -0.008 | -0.006 | -0.008 | 0.073 | 0.023 | 0.027 | -0.051 | 0.026 | 0.017 | -0.02 | -0.054 | -0.004 | -0.056 | 0.04 | 0.035 | 0.001 | 0.263 (active) | -0.009 | 0.001 | -0.092 |
| RDX (UniProt P35241) | 0 | -0.008 | 0.003 | 0.016 | 0.017 | -0.018 | 0.712 (active) | -0.109 | -0.018 | -0.013 | 0.116 | 0.042 | -0.002 | -0.009 | 0.034 | -0.047 | -0.033 | -0.018 | 0 | 0.013 |
| RNASEL (UniProt Q05823) | -0.004 | 0.053 | 0.077 | -0.017 | -0.103 | 0.012 | -0.006 | -0.025 | -0.011 | 0.024 | 0.054 | -0.094 | -0.034 | -0.02 | 0.012 | 0.029 | 0.144 | -0.074 | -0.035 | 0.061 |
| RBSN (UniProt Q9H1K0) | 0.051 | 0.01 | 0.023 | 0.035 | -0.087 | 0.006 | -0.075 | 0.038 | 0.023 | -0.019 | -0.031 | 0.005 | -0.047 | 0.015 | -0.014 | 0.089 | -0.048 | 0.019 | 0.015 | 0.059 |
| RBBP7 isoform 2 (UniProt Q16576) | -0.064 | -0.007 | -0.042 | -0.057 | 0.022 | 0.047 | -0.274 (active) | 0.088 | 0.001 | 0.032 | -0.005 | -0.004 | -0.021 | -0.023 | -0.028 | 0.03 | -0.034 | 0.03 | -0.003 | 0.002 |
| RBM5 (UniProt P52756) | -0.021 | -0.018 | 0.087 | 0.013 | -0.277 | 0.064 | 0.048 | -0.012 | -0.039 | -0.03 | -0.226 | -0.059 | 0.021 | 0.01 | 0.028 | 0.044 | 0.134 | -0.035 | 0.182 | 0.18 |
| RAE1 (UniProt P78406) | -0.017 | -0.021 | -0.051 | 0.04 | -0.081 | 0.018 | -0.355 (active) | 0.131 | 0.039 | 0.044 | -0.038 | -0.072 | 0.039 | -0.004 | -0.044 | 0.038 | 0.345 (active) | -0.015 | -0.002 | 0.033 |
| RAP1B (UniProt P61224) | 0.006 | 0.008 | 0.054 | 0.061 | 0.018 | -0.037 | 0.372 (active) | -0.035 | 0.002 | 0.005 | 0.039 | 0.05 | 0.005 | 0.02 | 0.025 | 0.011 | -0.034 | 0.015 | 0.057 | -0.054 |
| RANBP6 (UniProt O60518) | 0.008 | 0.025 | 0.013 | -0.016 | 0.013 | 0.068 | -0.045 | 0.06 | -0.038 | 0.002 | -0.033 | -0.07 | 0.008 | 0.047 | 0.014 | -0.027 | 0.057 | 0.063 | 0.046 | 0.008 |
| ROCK1 (UniProt Q13464) | 0.014 | 0.004 | 0.004 | 0.018 | -0.045 | 0.001 | -0.017 | 0.025 | -0.017 | 0.015 | 0.004 | 0.013 | -0.029 | -0.02 | 0.039 | -0.004 | -0.019 | -0.045 | 0.022 | -0.004 |
